Assay results from PubChem BioAssay (Tox21).
“And” between values parts separate entries of the source, which are not always exact repeats. Identical values can stand only once. Records with an inconclusive call do not appear. Where a call stands in place of a potency, no number is given. A structure can be active in one record and inactive in another. The source made the active and inactive calls. Unless noted, calls come from the whole dose curve; as a rule, active = well fitted curve in the direction sought with a large enough effect in the repeat runs; inconclusive = weak or mixed curves; inactive = no such curve, though single readings can be large; an effect the other way counts as inactive or inconclusive.

Key:
[1] = target: Thyrotropin-releasing hormone receptor (Homo sapiens) (UniProt P34981); assay: qHTS assay to identify small molecule agonists of the thyrotropin-releasing hormone receptor (TRHR) signaling pathway (AID 1346891; calls by dose curve;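 note: HEK293 cells expressing TRHR with calcium dye readout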); conditions: TRHR-HEK293 calcium fluorescence, agonist mode; series mostly up to 57.6 µM
Chain of Thyrotropin-releasing hormone receptor (Homo sapiens) (P34981 whole entry, looked up): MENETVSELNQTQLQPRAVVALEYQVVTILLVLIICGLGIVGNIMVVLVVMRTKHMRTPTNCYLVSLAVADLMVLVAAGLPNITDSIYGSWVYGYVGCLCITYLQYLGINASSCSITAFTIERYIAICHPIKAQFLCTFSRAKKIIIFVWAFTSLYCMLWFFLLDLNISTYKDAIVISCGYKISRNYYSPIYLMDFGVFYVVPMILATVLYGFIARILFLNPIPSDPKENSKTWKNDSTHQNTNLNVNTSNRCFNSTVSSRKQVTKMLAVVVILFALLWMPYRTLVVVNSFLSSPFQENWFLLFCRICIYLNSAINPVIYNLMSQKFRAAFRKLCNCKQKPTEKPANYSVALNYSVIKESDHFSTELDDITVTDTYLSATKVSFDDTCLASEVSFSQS
Summary of the method: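 In 1536-format, 1500 TRHR-Hek293 cells per well grew 18 h, took up calcium dye for 2 h at 37 °C, received compound, and were read kinetically; 15-point titrations, triplicates.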

[2] = Human pregnane X receptor (PXR) small molecule agonists, qHTS cell viability counter screen (AID 1346977); conditions: PXR-Luc HepG2 viability, CellTiter-Fluor, 24 h; series mostly up to 92.4 µM; note: nearly all actives have a fitted effect of over 50% in size
Summary of the method: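 Readout is CellTiter-Fluor fluorescence from PXR-Luc HepG2 cells. Plated cells rested 5hr, then were treated with compounds for 24hr at 37C and 5% CO2, with reagent present during the last hour.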

[3] = Caspase-3/7 induction in HepG2 cells by small molecules, qHTS assay (AID 1346978); conditions: HepG2 caspase-3/7 activation, Caspase-Glo luminescence, 17 h; series mostly up to 92.4 µM; note: nearly all actives have a fitted effect of over 15% in size
Summary of the method: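 Caspase-3/7 induction was measured by Caspase-Glo 3/7 luminescence (30 min, room temperature) after a 17 hr compound exposure of wild-type HepG2 cells seeded at 2,000 per well and pre-incubated 5 hr.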

[4] = Caspase-3/7 induction in CHO-K1 cells by small molecules, qHTS cell viability counter screen (AID 1346979); conditions: CellTiter-Fluor fluorescence, 17 h; series mostly up to 92.4 µM; note: nearly all actives have a fitted effect of over 35% in size; note: potency is the fitted concentration of half-maximal effect
Summary of the method: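 To flag cytotoxic compounds, treated CHO-K1 wild-type cells were given CellTiter-Fluor at 16hr and read fluorescently after 1hr at 37C; the caspase-3/7 luminescence was measured in these same wells.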

[5] = Caspase-3/7 induction in CHO-K1 cells by small molecules, qHTS assay (AID 1346980); conditions: CHO-K1 caspase-3/7 induction, Caspase-Glo luminescence, 17 h; series mostly up to 92.4 µM; note: nearly all actives have a fitted effect of over 15% in size
Summary of the method: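 Luminescent Caspase-Glo 3/7 read (30min, room temperature) quantified apoptosis induction. Cells were wild-type CHO-K1, treated with compound for 17hr at 37 C and 5% CO2.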

[6] = Caspase-3/7 induction in HepG2 cells by small molecules, qHTS cell viability counter screen (AID 1346981); conditions: CellTiter-Fluor fluorescence, 17 h; series mostly up to 92.4 µM; note: nearly all actives have a fitted effect of over 30% in size
Summary of the method: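 In this quantitative HTS counter screen, compounds delivered in DMSO were left on unmodified HepG2 cells for 16 hr at 37 C. Viability was then determined fluorometrically with CellTiter-Fluor, in parallel with caspase-3/7 induction in the same wells.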

[7] = target: Nuclear receptor subfamily 1 group I member 2 (Homo sapiens) (UniProt O75469); assay: Human pregnane X receptor (PXR) small molecule agonists, qHTS assay (AID 1346982); conditions: PXR-Luc HepG2, CYP3A4 luciferase reporter, 24 h; series mostly up to 92.4 µM; note: nearly all actives have a fitted effect of over 35% in size; note: potency is the fitted concentration of half-maximal effect
Chain of Nuclear receptor subfamily 1 group I member 2 (Homo sapiens) (O75469 whole entry, looked up): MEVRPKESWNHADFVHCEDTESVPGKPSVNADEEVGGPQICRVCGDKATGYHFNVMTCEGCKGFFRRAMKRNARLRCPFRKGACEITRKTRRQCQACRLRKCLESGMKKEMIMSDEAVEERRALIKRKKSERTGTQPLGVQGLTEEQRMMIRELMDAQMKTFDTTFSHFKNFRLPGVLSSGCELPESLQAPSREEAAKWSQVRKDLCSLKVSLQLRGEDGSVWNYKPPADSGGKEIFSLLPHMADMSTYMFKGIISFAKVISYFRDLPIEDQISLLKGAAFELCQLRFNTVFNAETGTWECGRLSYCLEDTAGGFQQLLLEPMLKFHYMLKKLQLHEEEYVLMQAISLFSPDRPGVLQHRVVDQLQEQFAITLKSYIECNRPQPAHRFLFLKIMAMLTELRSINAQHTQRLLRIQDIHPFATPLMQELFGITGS
Summary of the method: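 Reporter HepG2 cells expressing PXR-Luc are cultured in charcoal-stripped FBS (5%), treated with compounds for 24 hr at 37 C, and assayed by ONE-Glo luminescence after 30 min at room temperature.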

[8] = target: Nuclear receptor subfamily 1 group I member 2 (Rattus norvegicus) (UniProt Q9R1A7); assay: Rat pregnane X receptor (rPXR) activation by small molecules, qHTS assay (AID 1346983); conditions: rPXR luciferase reporter cells, One-Glo luminescence, 24 h; max activation: stronger effect = higher value; note: nearly all actives have a fitted effect of over 20% in size; note: potency is the fitted concentration of half-maximal effect
Chain of Nuclear receptor subfamily 1 group I member 2 (Rattus norvegicus) (Q9R1A7 whole entry, looked up): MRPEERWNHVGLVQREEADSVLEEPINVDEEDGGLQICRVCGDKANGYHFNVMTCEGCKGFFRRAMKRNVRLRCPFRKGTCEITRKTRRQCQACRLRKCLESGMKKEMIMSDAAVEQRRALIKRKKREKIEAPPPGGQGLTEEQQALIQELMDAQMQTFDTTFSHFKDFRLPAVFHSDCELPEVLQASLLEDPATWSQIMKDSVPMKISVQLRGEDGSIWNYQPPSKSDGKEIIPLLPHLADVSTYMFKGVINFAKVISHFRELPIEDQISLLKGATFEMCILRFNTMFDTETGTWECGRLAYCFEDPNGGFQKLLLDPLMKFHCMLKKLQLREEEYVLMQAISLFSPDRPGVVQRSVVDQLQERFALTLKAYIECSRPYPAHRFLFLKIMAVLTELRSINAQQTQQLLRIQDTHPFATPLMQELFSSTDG
Summary of the method: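 Luminescent readout (One-Glo luciferase, 30 min room temperature) followed 24 hr compound treatment at 37 C of rPXR cells plated 2,000 per well and preincubated 5hr; qHTS format with compounds delivered in DMSO.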

[9] = target: Nuclear receptor subfamily 1 group I member 2 (Homo sapiens) (UniProt O75469); assay: CYP3A4 induction through human pregnane X receptor (PXR) by small molecules, qHTS assay (AID 1346984); conditions: DPX-2 HepG2 PXR, CYP3A4-luciferin luminescence, 24 h; series mostly up to 46.1 µM; note: nearly all actives have a fitted effect of over 40% in size; note: potency is the fitted concentration of half-maximal effect
Summary of the method: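 Induction measured in HepG2-based DPX-2 cells co-expressing human PXR and a CYP3A4 promoter-driven luciferase. After a 24-hour compound exposure, cells received CYP3A4 luciferin substrate at 3uM final for 3 hours, and light output was then recorded.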

[10] = target: Nuclear receptor subfamily 1 group I member 2 (Homo sapiens) (UniProt O75469); assay: Human pregnane X receptor (PXR) activation by small molecules, qHTS assay (AID 1346985); conditions: DPX-2 HepG2 CYP3A4-luciferase, 24 h; series mostly up to 38.3 µM; note: nearly all actives have a fitted effect of over 40% in size; note: potency is the fitted concentration of half-maximal effect
Summary of the method: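 DPX-2 cells (HepG2 co-transfected with a PXR response element and a CYP3A4-promoter luciferase construct) were seeded at 2,000 per well, rested 5 hr at 37C, then exposed to DMSO-dissolved compounds for 24 hr. Activation was read as luciferase luminescence.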

Row | Compound | outcome [1] | Potency [2] | outcome [3] | Potency [4] | outcome [5] | Potency [6] | Potency [7] | max activation [8] | Potency [9] | Potency [10] | Potency [8]
1 | CNCC(O)c1ccc(O)cc1 (stereo not given) | inactive | inactive | inactive | inactive | inactive | inactive | inactive | -2.53% (inactive) | inactive | inactive | 
2 | ClCCOCCCl | inactive | inactive | inactive | inactive | inactive | inactive | inactive |  |  |  | 
3 | CC(=O)/C=C/c1ccccc1 | inactive | inactive | inactive | inactive | inactive | inactive | inactive |  |  |  | 
4 | COc1nc(NC(C)C)nc(NC(C)C)n1 | inactive | inactive | inactive | inactive | inactive | inactive | 30.7 µM (active) and 54.5 µM (active) |  |  |  | 
5 | O=[N+]([O-])c1ccc(Cl)cc1 | inactive | inactive | inactive | 48.2 µM (active) and inactive | inactive | inactive | inactive |  |  |  | 
6 | CSc1nnc(C(C)(C)C)c(=O)n1N | inactive | inactive | inactive | inactive | inactive | inactive | inactive |  |  |  | 
7 | Nc1nc(N)nc(NC2CC2)n1 | inactive | inactive | inactive | inactive | inactive | inactive | inactive | -4.09% (inactive) | inactive | inactive | 
8 | Sc1ccccc1 | inactive | inactive | inactive | inactive | inactive | inactive | inactive |  |  |  | 
9 | CN(C)C(=O)Nc1cccc(C(F)(F)F)c1 | inactive | inactive | inactive | inactive | inactive | inactive | inactive |  |  |  | 
10 | CNC(=O)O/N=C/C(C)(C)S(C)(=O)=O | inactive | inactive | inactive | inactive | inactive | inactive | inactive |  |  |  | 
11 | O=[N+]([O-])c1ccc(Cl)c(Cl)c1 | inactive | inactive | inactive | inactive | inactive | inactive | inactive |  |  |  | 
12 | Cc1cccc(N)c1C | inactive | inactive | inactive | inactive | inactive | inactive | 61.1 µM (active) |  |  |  | 
13 | COP(=S)(OC)Oc1ccc(SC)c(C)c1 | inactive | inactive | inactive | inactive | inactive | inactive | 60.4 µM (active) and 37.6 µM (active) | 1.15% (inactive) | inactive | inactive | 
14 | c1ccc2c(c1)CCCC2 | inactive | inactive | inactive | inactive | inactive | inactive | inactive |  |  |  | 
15 | CNc1cnn(-c2cccc(C(F)(F)F)c2)c(=O)c1Cl | inactive | inactive | inactive | inactive | inactive | inactive | 46.8 µM (active) and 34.4 µM (active) |  |  |  | 
16 | O=[N+]([O-])c1cc([As](=O)(O)O)ccc1O | inactive | inactive | inactive | inactive | inactive | inactive | inactive |  | inactive | inactive | 12.6 µM (active)

Row | Compound | outcome [1] | Potency [2] | outcome [3] | Potency [4] | outcome [5] | Potency [6] | Potency [7] | max activation [8] | Potency [9] | Potency [10] | Potency [8]
17 | OC[C@@H](O)[C@H]1O[C@@H]2O[C@H](C(Cl)(Cl)Cl)O[C@@H]2[C@H]1O | inactive | inactive | inactive | inactive | inactive | inactive | inactive | -1.13% (inactive) | inactive | inactive | 
18 | Cc1cc(O)ccc1Cl | inactive | inactive | inactive | inactive | inactive | inactive | inactive | -2.1% (inactive) | inactive | inactive | 
19 | CC12CC1(C)C(=O)N(c1cc(Cl)cc(Cl)c1)C2=O (stereo not given) | inactive | inactive | inactive | inactive | inactive | inactive | 60.9 µM (active) and 24.3 µM (active) |  |  |  | 
20 | CCNc1nc(Cl)nc(NC(C)C)n1 | inactive | inactive | inactive | inactive | inactive | inactive | 67.8 µM (active) and 61.1 µM (active) |  |  |  | 
21 | C[C@H]1C(=O)O[C@@H]2CCN3CC=C(COC(=O)[C@](C)(O)[C@]1(C)O)[C@H]23 | inactive | inactive | inactive | inactive | inactive | inactive | inactive | -2.06% (inactive) | inactive | inactive | 
22 | CNC(=O)Oc1cccc2ccccc12 | inactive | inactive | inactive | inactive | inactive | inactive | 68 µM (active) and inactive | -0.0164% (inactive) | 3.16 µM (active) | inactive | 
23 | CN(C)CCC#N | inactive | inactive | inactive | inactive | inactive | inactive | inactive |  |  |  | 
24 | Cl[C@H]1OCCO[C@@H]1Cl | inactive | inactive | inactive | inactive | inactive | inactive | inactive |  |  |  | 
25 | O=S(=O)(O)OOS(=O)(=O)O | inactive | inactive | inactive | inactive | inactive | inactive | inactive |  |  |  | 
26 | COP(=S)(OC)SCN1C(=O)c2ccccc2C1=O | inactive | inactive | inactive | inactive | inactive | inactive | inactive | -1.79% (inactive) | inactive | inactive | 
27 | COC(C)(C)CCCC(C)C/C=C/C(C)=C/C(=O)OC(C)C (stereo not given) | inactive | inactive | inactive | inactive | inactive | inactive | 47.8 µM (active) | -0.367% (inactive) | inactive | 11.2 µM (active) | 
28 | O=C(O)COc1ccccc1 | inactive | inactive | inactive | inactive | inactive | inactive | inactive | -1.4% (inactive) | inactive | inactive | 
29 | C=CC#N | inactive | inactive | inactive | inactive | inactive | inactive | inactive |  |  |  | 
30 | O=C(O)c1cc(Oc2ccc(C(F)(F)F)cc2Cl)ccc1[N+](=O)[O-] | inactive | inactive | inactive | inactive | inactive | inactive | inactive and 61.4 µM (active) |  |  |  | 
31 | O=C(O)Cc1ccccc1 | inactive | inactive | inactive | inactive | inactive | inactive | inactive |  |  |  | 
